NPC1 prom act – activates the NPC1 promoter; Huh7 NPC1 promoter luciferase reporter, 24 h; Potency, µM (doses to about 9.22 µM), without a hit: at the highest dose activation, most hits filed as activators; 320,000 compounds, 2.4% hits; note: % of control where 0% means no effect; nearly all actives have a fitted effect of over 60% in size
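Readout is luciferase luminescence, reflecting NPC1 promoter activation in stably transfected Huh7 cells after 24 h compound exposure at 37 °C in reduced-serum medium with 10% FBS.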
FLuc counter – firefly luciferase modulation, counter-screen for miR-21 project; P08659; purified FLuc, Km substrates, luminescence inhibition; Potency, µM (top dose mostly 57.5 µM), for inactives: at the top dose activity change, negative = inhibition, actives largely listed as inhibitors; 360,000 compounds, 6.9% hits; AID 588342;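 note: plate controls were vehicle for no effect and reference inhibitor for full effect; nearly all actives have a fitted effect of over 55% in size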
Target sequence (P08659 whole entry, looked up): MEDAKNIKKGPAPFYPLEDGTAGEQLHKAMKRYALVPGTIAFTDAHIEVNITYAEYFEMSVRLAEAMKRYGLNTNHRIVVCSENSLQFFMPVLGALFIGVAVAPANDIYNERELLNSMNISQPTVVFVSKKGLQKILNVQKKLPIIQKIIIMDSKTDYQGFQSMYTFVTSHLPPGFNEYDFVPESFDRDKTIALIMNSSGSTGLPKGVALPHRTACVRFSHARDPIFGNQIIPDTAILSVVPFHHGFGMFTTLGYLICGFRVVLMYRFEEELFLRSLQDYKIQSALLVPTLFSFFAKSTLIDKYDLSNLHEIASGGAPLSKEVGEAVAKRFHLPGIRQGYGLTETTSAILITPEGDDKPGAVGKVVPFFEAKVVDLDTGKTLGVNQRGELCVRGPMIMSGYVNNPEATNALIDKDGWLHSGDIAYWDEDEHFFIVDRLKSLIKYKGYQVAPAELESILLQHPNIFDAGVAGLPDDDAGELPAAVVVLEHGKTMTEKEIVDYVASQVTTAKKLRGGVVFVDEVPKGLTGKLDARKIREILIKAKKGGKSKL
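Biochemical qHTS of compounds, final roughly 60 µM downward over six points, against 10 nM purified firefly luciferase using Km concentrations of substrates (10 uM D-luciferin, 10 uM ATP) in Tris acetate pH 7.5 buffer; luminescence output.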
ELG1 DNA repair – blocks ELG1-dependent DNA repair in HEK293T cells. HEK293T ELG1-luciferase reporter, luminescence, 16 h; DNA damage induced by 5-fluorouridine. Potency, µM (doses to about 46.1 µM), inactives show top-dose activity change, negative = inhibition, actives largely listed as inhibitors. 330,000 compounds, 2.3% hits. AID 504467; note: % is set by controls: 0 for no effect and ±100 for the full control effect; nearly all actives have a fitted effect of over 55% in size
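Reporter activity after DNA damage by 5-fluorouridine is monitored. Compound-treated cells incubate 16 hr at 37 °C, then ONE-Glo is added for 30 min before luminescence reading.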
Rab9 prom act – Rab9 promoter activation. Huh7 Rab9 promoter-luciferase reporter, luminescence, 24 h. Potency, µM (series often up to 9.22 µM), without a hit: at the top dose activation, negative = inhibition, most hits filed as activators. 320,000 compounds, 2.8% hits. AID 485297; note: % of control where 0% means no effect; nearly all actives have a fitted effect of over 60% in size
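Luminescence from Amplite-detected luciferase (10 minutes, ambient) reports Rab9 promoter activation. Before that, stable Rab9-luciferase Huh7 cells (1500/well, reduced-serum OP-MEM I plus 10% FBS) were exposed to compound for 24 hours at 37C.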
SMN2 splice up – increases expression of the SMN2 splice variant | AID 1458 | Potency, µM (highest dose often 46.1 µM), for the others: at the highest dose activity change, positive = activation, actives largely listed as activators | 210,000 compounds, 2.8% hits | HEK293 SMN2-luciferase splicing reporter, luminescence, 30-36 h; note: % of control where 0% means no effect; nearly all actives have a fitted effect of over 55% in size
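HEK293 cells carry an SMN2 […]–luciferase reporter in which exon 7 inclusion puts luciferase in frame. Cells were plated 10-12 h before compound addition, then incubated 30-36 h at 37C. ONE-Glo luminescence was read; sodium butyrate at 4.5 mM final served as control.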
ELG1 genotoxic – inducers of genotoxicity in HEK293T ELG1-luciferase cells; HEK293T ELG1-luciferase reporter, luminescence, 16 h; Potency, µM (top dose mostly 46 µM), without a hit: at the highest dose activity change, positive = activation, usual class: activators; 330,000 compounds, 1.3% hits; AID 504466; note: % of control where 0% means no effect; nearly all actives have a fitted effect of over 60% in size
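Genotoxic stress is detected as increased luminescence from luciferase-tagged ELG1 in HEK293T cells, measured with ONE-Glo after a 16 hr treatment at 37 °C.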
* = called active by the depositor; ? = inconclusive; . = no result shown; [ ] = remark or other dose. Compounds with a hit are over-represented: about 9.3% of the library has one in this group of screens. Calls come from the whole dose curve; as a rule, active = well fitted curve in the direction sought with a large enough effect; inconclusive = small, poorly fitted or top-dose-only effect, or another doubt; inactive = no such curve, though single readings can be large; an effect the other way counts as inactive or inconclusive. Potency is the fitted concentration of half-maximal effect.

SMILES	NPC1 prom act	FLuc counter	ELG1 DNA repair	Rab9 prom act	SMN2 splice up	ELG1 genotoxic
Cc1ccccc1-c1noc(-c2ccc(Cl)cc2)n1	3.98µM*	1.07µM*	?	2.82µM*	11.2µM*	?
N/C(=N\OC(=O)c1cccc(C(F)(F)F)c1)c1cnccn1	20.5%	?	?	16.7%	.	?
O=C(Nc1ccc2cn[nH]c2c1)c1c(Cl)cccc1Cl	0.0%	-4.5%	-12.8%	-2.4%	-1.7%	-3.3%
O=C(/C=C/c1ccccc1Cl)Nc1cccc(O)c1	?	1.07µM*	?	?	?	?
O=C(Oc1ccc(N(Cc2cccs2)C2=NS(=O)(=O)c3ccccc32)cc1)c1ccccc1Cl	-5.5%	6.7%	-26.6%	-7.8%	-15.7%	-4.7%
Cc1ccc(NS(=O)(=O)c2cccc(C(=O)N3CCCCCC3)c2)cc1	-8.7%	0.9%	-11.9%	-5.5%	.	-3.6%
Cc1cccc(C2=NC(C(F)(F)F)(C(F)(F)F)c3c(n(-c4ccc(F)cc4)c(=O)[nH]c3=O)N2)c1	-9.1%	-1.6%	9.2µM*	-17.8%	-68.7%	-10.8%
Cc1[nH]n(-c2ccccc2)c(=O)c1N=Nc1c(O)cc(S(=O)(=O)N(C)C)c2ccccc12	-34.5%	?	4.11µM*	-39.7%	.	-35.9%
CCOC(=O)Cc1csc(NC(=O)COc2ccc(C)cc2)n1	-0.6%	13.5µM*	-14.3%	-0.6%	.	-0.3%
Cc1ccc(/C=C(\C#N)C(=O)NC(C)C)o1	-1.3%	-1.4%	?	5.3%	2.7%	-2.6%
COc1ccccc1N1CCN(C(=O)C2CCC(Cn3c(=S)[nH]c4ccccc4c3=O)CC2)CC1 (configuration not stated)	-2.5%	5.5%	?	-10.4%	-46.5%	-0.6%
Cc1cc(C(=O)CN2C(=O)NC(C)(c3cccc(Br)c3)C2=O)c(C)n1Cc1ccco1 (configuration not stated)	-0.1%	?	?	4.1%	-13.9%	-17.0%
Nc1ncccc1C(=O)OCC(=O)N1CCN(S(=O)(=O)c2ccc(Cl)cc2)CC1	-3.8%	7.6%	9.2µM*	-6.2%	.	-13.3%
COc1ccc(-c2nc(-c3ccncc3)no2)cc1OC	?	9.53µM*	?	26.0%	?	16.4µM*
CCOc1ccc(NC(=O)CCC(=O)NNC(=O)COc2ccc(C)cc2Br)cc1	?	2.13µM*	?	?	.	?
COc1ccccc1OCC(=O)Nc1ccncc1	-3.5%	-0.1%	-4.6%	-4.4%	.	-5.6%
COc1ccc(CNC(=O)c2ccc(N3CCOCC3)c([N+](=O)[O-])c2)cc1	-1.3%	-3.7%	-19.5%	4.9%	-14.2%	1.1%
c1ccc(-n2ncc3c(NC4CCCCCC4)ncnc32)cc1	1.78µM*	2.69µM*	?	1.78µM*	.	?
Cc1cc(Cl)ccc1OCC(=O)Nc1ccncc1	-5.7%	15.1µM*	?	-12.8%	.	?
CC(NC(=O)C1CCN(C(=O)c2ccc(-n3ccc4ccccc43)s2)CC1)c1ccccc1 (configuration not stated)	.	13.5µM*	.	.	.	.
COc1ccc(-c2cn[nH]c2-c2ccc(OCc3ccccc3)cc2O)cc1	-4.0%	-3.3%	20.6µM*	-2.4%	.	-11.5%
Cc1[nH]c2ccccc2c1/C=N/NC(=O)c1cc(-c2ccccc2)n[nH]1	-11.7%	23.9µM*	20.6µM*	-2.8%	.	-10.8%
Cc1ccccc1-c1noc(-c2ccc(O)cc2)n1	?	4.78µM*	?	29.4%	?	?
COCCNC(=O)C1CCCN(S(=O)(=O)c2ccc3c(c2)CC(C)N3C(=O)C2CC2)C1 (configuration not stated)	-0.5%	-1.0%	-10.7%	-2.6%	.	3.6%
Cc1ccccc1OCc1nc(-c2ccc(Br)o2)no1	11.2%	16.9µM*	?	7.6%	10.7%	?
SMILES	NPC1 prom act	FLuc counter	ELG1 DNA repair	Rab9 prom act	SMN2 splice up	ELG1 genotoxic
Cc1ccc(C(=O)O/N=C(\N)c2ccccc2)c(Cl)c1	2.24µM*	0.0849µM*	?	0.794µM*	.	?
O=C1C2C(C(=O)N1CC1CCCO1)C1C=CC2C12CC2 (configuration not stated)	.	-0.9%	.	.	3.0%	.
NNC(=S)Nc1ccc(Cl)cc1	-3.4%	0.0%	6.1%	-5.4%	0.1%	-4.1%
CCN1CCN(c2ccc(S(=O)(=O)N3CCCCC3)cc2NC(=O)C(C)Oc2ccc(F)cc2)CC1 (configuration not stated)	-2.7%	-0.9%	?	-1.9%	.	0.2%
Cc1ccccc1CN1CCC(n2nccc2NC(=O)c2ccc3c(c2)OCO3)CC1	?	19µM*	?	21.4%	.	?
O=C(CSc1nnc(NC(=O)c2ccco2)s1)NC1CCCC1	-2.4%	-14.8%	25.1%	1.2%	15.6%	1.0%
CC(C)=CC(=O)Nc1ccc(Br)cc1	2.51µM*	4.78µM*	?	1.41µM*	12.6µM*	3.66µM*
Cc1cnc(NC(=O)CCc2ccccc2)s1	-13.6%	?	?	8.9%	.	?
COc1ccc(NC(=O)C(CCSC)NC(N)=O)cc1NS(=O)(=O)c1ccc(F)cc1 (configuration not stated)	-2.4%	-2.3%	-4.3%	-9.2%	11.5%	-2.3%
Cc1cc(C)nc(Nc2nc(-c3ccccc3)cs2)n1	?	?	?	0.708µM*	.	1.64µM*
N/C(=N\OC(=O)Cc1cccc2ccccc12)c1ccccn1	25.4%	?	?	22.5%	4.4%	?
COc1cccc(C(=O)/C=C/c2ccc(N3CCCCC3)c([N+](=O)[O-])c2)c1	-1.1%	8.49µM*	1.0%	-1.9%	-20.2%	10.9%
Cc1ccc(CNC(=O)c2ccc(Cn3cc(-c4ccc(C)cc4)nc3-c3ccncc3)cc2)cc1	?	10.7µM*	?	2.82µM*	.	?
O=C1c2ccccc2C(=O)c2c(Nc3ccc4c5c(cccc35)C(=O)c3ccccc3-4)cccc21	.	.	.	.	-1.3%[9.22 µM]	.
Cc1ccc(NC(=O)c2sc3ccccc3c2Cl)nc1	3.55µM*	0.269µM*	?	3.55µM*	0.631µM*	?
CCOc1ccc(C(=O)NC(=S)Nc2cccnc2)cc1	?	?	?	2.82µM*	?	9.5%
Cc1ccccc1NC1=NC(=S)N(c2ccccc2)C12CCCCC2	-2.1%	2.6%	-25.4%	-0.2%	-37.3%	-3.0%
Cc1ccc(-c2nnc(Nc3ccc(Cl)c(Cl)c3)c3ccccc23)cc1S(=O)(=O)N(C)C	.	-2.2%	.	.	-3.3%	.
COC(=O)c1ccc(NC(=O)CCc2c(C)nn(-c3ccc(N4CCOCC4)nn3)c2C)cc1	.	19µM*	.	.	.	.
Clc1ccc(-n2ncc3c(NC4CCCC4)ncnc32)cc1	.	0.849µM*	.	.	.	.
Cn1c(=N)n(CC(=O)c2ccc(Br)s2)c2ccccc21	8.6%	8.49µM*	?	?	?	2.51µM*
O=C(CSc1nc2cc(Cl)ccc2o1)c1cccs1	9.0%	19µM*	?	12.4%	2.6%	?
CCCCOC(=O)c1cccc(NC(=O)CCC(=O)O)c1	0.4%	-4.1%	-11.2%	11.0%	-11.1%	3.6%
O=C(NCC1CCCO1)c1ccc2[nH]c3c(c2c1)CCCC3 (configuration not stated)	4.6%	21.3µM*	?	26.5%	.	12.2%

Source: PubChem (National Center for Advancing Translational Sciences (NCATS))
